Assay results as given in ChEMBL document CHEMBL1961873, “Compounds: GSK PKIS; Assays: Nanosyn kinase panel” (2012).

Columns and labels:
[1] = biological target: T1, Ephrin type-B receptor 2 (Homo sapiens) (UniProt P29323); details: at 1 µM
T1 sequence (whole entry): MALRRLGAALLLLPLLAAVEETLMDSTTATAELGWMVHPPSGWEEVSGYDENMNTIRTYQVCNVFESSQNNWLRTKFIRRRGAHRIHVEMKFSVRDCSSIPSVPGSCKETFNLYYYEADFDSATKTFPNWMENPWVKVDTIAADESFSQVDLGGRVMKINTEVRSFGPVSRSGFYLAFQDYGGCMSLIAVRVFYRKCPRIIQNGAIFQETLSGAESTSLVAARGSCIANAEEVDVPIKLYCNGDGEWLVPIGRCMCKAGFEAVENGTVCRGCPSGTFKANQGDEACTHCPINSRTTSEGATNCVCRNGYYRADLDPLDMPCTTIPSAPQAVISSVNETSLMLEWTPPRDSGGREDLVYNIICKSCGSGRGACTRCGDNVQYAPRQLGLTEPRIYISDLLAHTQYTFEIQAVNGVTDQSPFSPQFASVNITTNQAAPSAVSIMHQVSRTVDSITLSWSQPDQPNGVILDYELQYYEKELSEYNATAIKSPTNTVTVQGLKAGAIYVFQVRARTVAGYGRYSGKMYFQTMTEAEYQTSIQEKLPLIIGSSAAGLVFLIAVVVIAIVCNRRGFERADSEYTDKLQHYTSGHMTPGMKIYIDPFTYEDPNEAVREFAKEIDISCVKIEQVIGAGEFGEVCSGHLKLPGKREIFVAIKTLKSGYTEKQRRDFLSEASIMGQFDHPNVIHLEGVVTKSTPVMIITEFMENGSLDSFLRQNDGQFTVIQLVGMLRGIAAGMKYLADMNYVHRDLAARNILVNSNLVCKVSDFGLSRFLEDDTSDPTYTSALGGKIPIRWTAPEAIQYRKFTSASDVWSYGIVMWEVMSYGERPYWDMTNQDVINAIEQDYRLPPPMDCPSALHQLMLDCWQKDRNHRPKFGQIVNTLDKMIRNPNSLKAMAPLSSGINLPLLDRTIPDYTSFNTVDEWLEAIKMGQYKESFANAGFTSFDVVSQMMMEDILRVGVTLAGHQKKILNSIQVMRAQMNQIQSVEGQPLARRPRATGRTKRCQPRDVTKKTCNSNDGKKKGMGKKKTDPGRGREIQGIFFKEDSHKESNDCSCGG

[2] = biological target: T2, Ephrin type-B receptor 3 (Homo sapiens) (UniProt P54753); details: at 0.1 µM
T2 sequence (whole entry): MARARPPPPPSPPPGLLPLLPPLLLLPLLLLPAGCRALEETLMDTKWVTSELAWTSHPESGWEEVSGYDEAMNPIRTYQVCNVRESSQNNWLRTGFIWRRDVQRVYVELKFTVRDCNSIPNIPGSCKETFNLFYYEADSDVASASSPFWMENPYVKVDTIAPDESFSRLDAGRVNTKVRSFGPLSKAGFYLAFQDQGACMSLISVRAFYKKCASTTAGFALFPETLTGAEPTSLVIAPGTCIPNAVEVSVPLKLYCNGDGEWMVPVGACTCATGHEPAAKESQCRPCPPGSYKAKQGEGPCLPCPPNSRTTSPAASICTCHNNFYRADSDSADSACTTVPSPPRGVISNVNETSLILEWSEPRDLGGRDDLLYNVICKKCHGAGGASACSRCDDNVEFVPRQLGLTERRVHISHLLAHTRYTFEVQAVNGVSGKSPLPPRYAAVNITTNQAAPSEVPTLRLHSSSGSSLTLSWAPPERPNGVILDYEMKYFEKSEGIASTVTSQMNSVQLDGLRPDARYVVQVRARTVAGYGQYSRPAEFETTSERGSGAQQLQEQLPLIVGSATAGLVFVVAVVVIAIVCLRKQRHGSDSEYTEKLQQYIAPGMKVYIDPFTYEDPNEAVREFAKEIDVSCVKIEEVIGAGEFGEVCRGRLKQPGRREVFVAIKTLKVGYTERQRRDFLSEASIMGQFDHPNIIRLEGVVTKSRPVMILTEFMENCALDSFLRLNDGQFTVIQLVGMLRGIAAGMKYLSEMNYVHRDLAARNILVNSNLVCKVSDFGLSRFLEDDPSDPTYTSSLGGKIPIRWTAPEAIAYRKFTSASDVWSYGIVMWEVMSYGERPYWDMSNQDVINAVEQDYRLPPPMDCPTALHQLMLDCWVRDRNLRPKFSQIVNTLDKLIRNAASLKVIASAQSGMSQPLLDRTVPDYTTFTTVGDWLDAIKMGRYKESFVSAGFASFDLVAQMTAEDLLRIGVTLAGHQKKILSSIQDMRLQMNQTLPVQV

[3] = biological target: T2, Ephrin type-B receptor 3 (Homo sapiens); details: at 1 µM
[4] = biological target: T3, Ephrin type-B receptor 4 (Homo sapiens) (UniProt P54760); details: at 0.1 µM
T3 sequence (whole entry): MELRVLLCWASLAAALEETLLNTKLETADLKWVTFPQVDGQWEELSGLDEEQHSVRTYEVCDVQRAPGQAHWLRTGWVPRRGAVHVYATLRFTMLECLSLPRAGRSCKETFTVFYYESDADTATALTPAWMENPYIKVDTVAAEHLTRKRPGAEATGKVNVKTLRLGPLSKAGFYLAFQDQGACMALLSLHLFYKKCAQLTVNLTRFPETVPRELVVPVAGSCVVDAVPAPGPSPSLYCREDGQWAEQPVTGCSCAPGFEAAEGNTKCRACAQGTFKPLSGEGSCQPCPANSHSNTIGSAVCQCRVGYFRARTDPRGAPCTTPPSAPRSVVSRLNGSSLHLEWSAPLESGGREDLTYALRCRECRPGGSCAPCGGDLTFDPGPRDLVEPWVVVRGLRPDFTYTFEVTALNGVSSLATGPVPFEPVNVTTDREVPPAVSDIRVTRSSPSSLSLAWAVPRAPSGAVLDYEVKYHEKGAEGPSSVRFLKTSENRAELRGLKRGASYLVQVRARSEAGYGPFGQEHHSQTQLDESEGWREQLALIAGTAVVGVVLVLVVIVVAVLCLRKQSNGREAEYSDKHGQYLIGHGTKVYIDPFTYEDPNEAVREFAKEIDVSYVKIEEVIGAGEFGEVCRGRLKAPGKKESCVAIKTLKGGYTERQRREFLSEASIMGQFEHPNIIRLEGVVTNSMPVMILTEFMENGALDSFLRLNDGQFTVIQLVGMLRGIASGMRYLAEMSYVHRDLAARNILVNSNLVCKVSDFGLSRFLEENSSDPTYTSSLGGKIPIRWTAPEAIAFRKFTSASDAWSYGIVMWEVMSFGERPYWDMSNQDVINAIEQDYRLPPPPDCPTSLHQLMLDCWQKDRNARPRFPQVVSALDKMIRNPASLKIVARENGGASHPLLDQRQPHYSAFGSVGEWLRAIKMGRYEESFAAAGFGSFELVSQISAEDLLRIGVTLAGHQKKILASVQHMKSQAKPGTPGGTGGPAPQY

[5] = biological target: T3, Ephrin type-B receptor 4 (Homo sapiens); details: at 1 µM
[6] = biological target: Receptor tyrosine-protein kinase erbB-2 (Homo sapiens) (UniProt P04626); details: at 0.1 µM
Receptor tyrosine-protein kinase erbB-2 (Homo sapiens), sequence (P04626 whole entry): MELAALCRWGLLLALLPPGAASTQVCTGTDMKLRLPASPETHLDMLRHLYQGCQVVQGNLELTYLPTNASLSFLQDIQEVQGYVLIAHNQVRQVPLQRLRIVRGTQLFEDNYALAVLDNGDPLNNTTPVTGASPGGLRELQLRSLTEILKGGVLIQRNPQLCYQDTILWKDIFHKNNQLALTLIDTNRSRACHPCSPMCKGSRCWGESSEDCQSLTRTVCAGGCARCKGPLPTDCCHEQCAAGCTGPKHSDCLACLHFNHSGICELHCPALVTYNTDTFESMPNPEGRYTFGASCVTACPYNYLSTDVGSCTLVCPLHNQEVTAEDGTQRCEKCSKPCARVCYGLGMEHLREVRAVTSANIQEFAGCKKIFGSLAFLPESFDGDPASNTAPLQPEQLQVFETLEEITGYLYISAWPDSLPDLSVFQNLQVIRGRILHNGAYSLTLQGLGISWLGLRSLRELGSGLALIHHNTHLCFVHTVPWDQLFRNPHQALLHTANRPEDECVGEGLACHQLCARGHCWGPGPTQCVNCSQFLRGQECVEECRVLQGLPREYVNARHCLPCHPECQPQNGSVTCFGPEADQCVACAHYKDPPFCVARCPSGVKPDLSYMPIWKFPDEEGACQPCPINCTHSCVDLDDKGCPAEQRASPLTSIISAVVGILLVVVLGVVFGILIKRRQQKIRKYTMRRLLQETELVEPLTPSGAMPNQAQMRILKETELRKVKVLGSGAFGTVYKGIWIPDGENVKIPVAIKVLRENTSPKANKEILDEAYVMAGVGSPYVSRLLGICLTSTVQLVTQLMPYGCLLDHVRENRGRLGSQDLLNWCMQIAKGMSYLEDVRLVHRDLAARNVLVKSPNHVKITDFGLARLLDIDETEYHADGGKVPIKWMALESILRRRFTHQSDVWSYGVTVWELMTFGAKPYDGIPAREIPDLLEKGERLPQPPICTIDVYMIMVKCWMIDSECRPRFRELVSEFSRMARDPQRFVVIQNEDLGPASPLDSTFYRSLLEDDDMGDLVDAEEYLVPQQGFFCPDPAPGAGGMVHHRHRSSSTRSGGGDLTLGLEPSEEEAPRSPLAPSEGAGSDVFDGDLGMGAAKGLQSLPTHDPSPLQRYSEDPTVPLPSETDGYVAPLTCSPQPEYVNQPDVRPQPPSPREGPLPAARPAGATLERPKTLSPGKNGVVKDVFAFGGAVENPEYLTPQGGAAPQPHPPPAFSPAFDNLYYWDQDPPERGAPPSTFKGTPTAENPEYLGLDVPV

[7] = biological target: Receptor tyrosine-protein kinase erbB-2 (Homo sapiens) (UniProt P04626); details: at 1 µM
[8] = biological target: Receptor tyrosine-protein kinase erbB-4 (Homo sapiens) (UniProt Q15303); details: at 0.1 µM
[9] = biological target: Receptor tyrosine-protein kinase erbB-4 (Homo sapiens) (UniProt Q15303); details: at 1 µM
[10] = biological target: Tyrosine-protein kinase Fer (Homo sapiens) (UniProt P16591); details: at 0.1 µM
[11] = biological target: Tyrosine-protein kinase Fer (Homo sapiens) (UniProt P16591); details: at 1 µM
[12] = biological target: Tyrosine-protein kinase Fes/Fps (Homo sapiens) (UniProt P07332); details: at 0.1 µM
Tyrosine-protein kinase Fes/Fps (Homo sapiens), sequence (P07332 whole entry): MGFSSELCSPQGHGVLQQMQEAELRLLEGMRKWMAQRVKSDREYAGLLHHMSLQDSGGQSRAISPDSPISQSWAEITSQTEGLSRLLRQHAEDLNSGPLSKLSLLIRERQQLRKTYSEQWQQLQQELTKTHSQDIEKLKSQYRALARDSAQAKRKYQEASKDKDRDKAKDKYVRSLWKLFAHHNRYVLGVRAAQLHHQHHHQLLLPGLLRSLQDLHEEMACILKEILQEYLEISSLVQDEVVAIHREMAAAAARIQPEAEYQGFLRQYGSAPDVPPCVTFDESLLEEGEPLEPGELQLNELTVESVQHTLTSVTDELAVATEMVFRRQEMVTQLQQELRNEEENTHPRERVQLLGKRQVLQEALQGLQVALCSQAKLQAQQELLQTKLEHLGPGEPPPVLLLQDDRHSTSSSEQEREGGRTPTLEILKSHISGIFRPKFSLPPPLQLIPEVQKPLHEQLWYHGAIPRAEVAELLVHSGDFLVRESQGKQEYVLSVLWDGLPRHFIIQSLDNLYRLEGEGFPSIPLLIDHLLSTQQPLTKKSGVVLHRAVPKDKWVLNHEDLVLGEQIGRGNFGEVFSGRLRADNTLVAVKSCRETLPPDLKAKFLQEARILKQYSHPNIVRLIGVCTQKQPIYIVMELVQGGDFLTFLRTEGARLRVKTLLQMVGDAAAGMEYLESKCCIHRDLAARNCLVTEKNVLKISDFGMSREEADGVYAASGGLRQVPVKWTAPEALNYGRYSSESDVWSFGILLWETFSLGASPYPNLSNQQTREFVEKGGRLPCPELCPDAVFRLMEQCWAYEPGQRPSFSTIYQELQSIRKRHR

[13] = biological target: Tyrosine-protein kinase Fes/Fps (Homo sapiens) (UniProt P07332); details: at 1 µM
[14] = biological target: Fibroblast growth factor receptor 1 (Homo sapiens) (UniProt P11362); details: at 0.1 µM
Fibroblast growth factor receptor 1 (Homo sapiens), sequence (P11362 22-822 limits assumed): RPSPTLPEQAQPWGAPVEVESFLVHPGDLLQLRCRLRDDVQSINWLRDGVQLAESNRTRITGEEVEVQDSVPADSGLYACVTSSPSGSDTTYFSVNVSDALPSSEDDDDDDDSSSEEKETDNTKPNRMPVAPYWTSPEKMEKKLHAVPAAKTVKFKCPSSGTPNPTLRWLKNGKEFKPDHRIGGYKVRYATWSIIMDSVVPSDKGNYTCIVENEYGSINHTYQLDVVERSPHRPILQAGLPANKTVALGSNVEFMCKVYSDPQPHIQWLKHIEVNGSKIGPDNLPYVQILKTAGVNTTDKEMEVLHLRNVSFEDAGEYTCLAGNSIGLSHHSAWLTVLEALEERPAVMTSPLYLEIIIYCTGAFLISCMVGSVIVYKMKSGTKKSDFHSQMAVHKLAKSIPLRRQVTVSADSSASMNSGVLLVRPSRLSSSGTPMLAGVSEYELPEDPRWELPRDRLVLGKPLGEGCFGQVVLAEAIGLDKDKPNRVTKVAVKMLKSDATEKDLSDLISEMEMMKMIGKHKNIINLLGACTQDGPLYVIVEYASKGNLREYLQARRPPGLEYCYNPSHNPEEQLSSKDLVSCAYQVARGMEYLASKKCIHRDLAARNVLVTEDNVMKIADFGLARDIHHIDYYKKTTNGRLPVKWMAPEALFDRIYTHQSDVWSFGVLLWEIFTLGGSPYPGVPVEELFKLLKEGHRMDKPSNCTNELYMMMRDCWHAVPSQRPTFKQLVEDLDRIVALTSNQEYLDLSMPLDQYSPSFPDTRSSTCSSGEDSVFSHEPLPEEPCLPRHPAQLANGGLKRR

[15] = biological target: Fibroblast growth factor receptor 1 (Homo sapiens) (UniProt P11362); details: at 1 µM
[16] = biological target: Fibroblast growth factor receptor 2 (Homo sapiens) (UniProt P21802); details: at 0.1 µM
[17] = biological target: Fibroblast growth factor receptor 2 (Homo sapiens) (UniProt P21802); details: at 1 µM
[18] = biological target: Fibroblast growth factor receptor 3 (Homo sapiens) (UniProt P22607); details: at 0.1 µM
Fibroblast growth factor receptor 3 (Homo sapiens), sequence (P22607 23-806 limits assumed): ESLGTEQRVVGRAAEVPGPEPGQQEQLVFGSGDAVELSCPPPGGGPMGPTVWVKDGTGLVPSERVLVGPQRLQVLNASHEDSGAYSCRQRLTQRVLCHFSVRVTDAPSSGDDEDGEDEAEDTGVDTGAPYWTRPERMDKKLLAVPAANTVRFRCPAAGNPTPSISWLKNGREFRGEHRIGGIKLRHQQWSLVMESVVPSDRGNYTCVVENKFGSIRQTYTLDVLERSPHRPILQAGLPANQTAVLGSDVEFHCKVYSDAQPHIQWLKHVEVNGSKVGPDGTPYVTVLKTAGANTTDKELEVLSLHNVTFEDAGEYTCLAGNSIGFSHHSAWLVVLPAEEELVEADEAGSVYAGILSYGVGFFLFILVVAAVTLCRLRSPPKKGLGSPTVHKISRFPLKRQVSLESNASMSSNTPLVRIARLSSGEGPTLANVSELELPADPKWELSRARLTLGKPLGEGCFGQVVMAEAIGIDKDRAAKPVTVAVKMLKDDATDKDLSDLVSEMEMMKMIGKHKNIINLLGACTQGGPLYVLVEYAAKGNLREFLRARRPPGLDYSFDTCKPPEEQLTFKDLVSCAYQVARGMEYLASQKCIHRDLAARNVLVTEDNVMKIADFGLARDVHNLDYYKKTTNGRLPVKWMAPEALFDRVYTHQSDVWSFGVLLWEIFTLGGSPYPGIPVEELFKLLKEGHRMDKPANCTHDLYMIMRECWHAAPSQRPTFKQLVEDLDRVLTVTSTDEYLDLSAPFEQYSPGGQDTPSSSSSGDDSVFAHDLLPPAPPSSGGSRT

[19] = biological target: Fibroblast growth factor receptor 3 (Homo sapiens) (UniProt P22607); details: at 1 µM
[20] = biological target: Fibroblast growth factor receptor 4 (Homo sapiens) (UniProt P22455); details: at 0.1 µM;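 note: values are mean percent inhibition of FGFR4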
Fibroblast growth factor receptor 4 (Homo sapiens), sequence (P22455 22-802 limits assumed): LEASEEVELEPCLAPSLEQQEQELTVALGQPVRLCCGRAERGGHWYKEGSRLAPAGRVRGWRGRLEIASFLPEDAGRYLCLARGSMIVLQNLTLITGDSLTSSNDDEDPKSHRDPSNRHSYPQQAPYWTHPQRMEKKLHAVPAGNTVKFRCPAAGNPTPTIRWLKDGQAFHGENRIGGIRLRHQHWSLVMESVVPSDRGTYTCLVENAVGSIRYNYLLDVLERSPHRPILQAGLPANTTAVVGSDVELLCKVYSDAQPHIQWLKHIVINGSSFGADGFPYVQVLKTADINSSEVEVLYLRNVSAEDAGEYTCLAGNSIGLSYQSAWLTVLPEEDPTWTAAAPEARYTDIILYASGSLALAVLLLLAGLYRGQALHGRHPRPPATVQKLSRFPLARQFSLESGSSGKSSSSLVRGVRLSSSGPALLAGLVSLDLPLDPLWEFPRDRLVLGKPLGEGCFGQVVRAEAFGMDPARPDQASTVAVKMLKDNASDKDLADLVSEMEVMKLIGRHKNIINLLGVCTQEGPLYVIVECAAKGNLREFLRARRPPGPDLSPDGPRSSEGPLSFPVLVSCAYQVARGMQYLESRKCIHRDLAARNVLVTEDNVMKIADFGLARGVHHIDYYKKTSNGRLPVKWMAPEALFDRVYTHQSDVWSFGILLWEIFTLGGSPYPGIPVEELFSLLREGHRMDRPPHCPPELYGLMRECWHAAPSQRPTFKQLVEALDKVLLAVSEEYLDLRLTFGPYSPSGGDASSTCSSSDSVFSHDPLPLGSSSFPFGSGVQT

Work on `COc1cc2ncn(-c3cc(O[C@@H](C)c4ccccc4Cl)c(C(N)=O)s3)c2cc1OC` yielded an inhibition [1] of 14.1%, an inhibition [2] of 3.27% and an inhibition [3] of 3.66%. For the same compound, the inhibition [4] was 1.67%, the inhibition [5] was 4.23% and the inhibition [6] was 0.23%. For the same compound, the inhibition [7] was 6.51%, the inhibition [8] was 6.3% and the inhibition [9] was 14.2%. The inhibition [10] was 6.4%, the inhibition [11] was 8.42% and the inhibition [12] was 3.85%. For the same compound, the inhibition [13] was 2.83%, the inhibition [14] was 2.01% and the inhibition [15] was 17.2%. The inhibition [16] was 7.05%, the inhibition [17] was 21.9% and the inhibition [18] was 6.87%. For the same compound, the inhibition [19] was 24.3% and the inhibition [20] was 0.49%.

`c1cnn2ncc(-c3ccnc(Nc4ccc5c(c4)OCCO5)n3)c2c1` gave an inhibition [1] of 29.4%, an inhibition [2] of 3.36% and an inhibition [3] of 6.8%. For the same compound, the inhibition [4] was 3.69%, the inhibition [5] was 12.5% and the inhibition [6] was 1.94%. It also gave an inhibition [7] of 2.67%, an inhibition [8] of 8.29% and an inhibition [9] of 12.4%. The inhibition [10] was 10.7%, the inhibition [11] was 43.7% and the inhibition [12] was 10.5%. The inhibition [13] was 48%, the inhibition [14] was 5.77% and the inhibition [15] was 5.22%. It also gave an inhibition [16] of 6.35%, an inhibition [17] of 15.9% and an inhibition [18] of 6.39%. The inhibition [19] was 15.7% and the inhibition [20] was -0.77%.

`CS(=O)(=O)Nc1ccc(N/C=C2\C(=O)Nc3ccccc32)cc1` was tested, and the inhibition [1] was 0.55%, the inhibition [2] was -5.53% and the inhibition [3] was -3.88%. For the same compound, the inhibition [4] was 0.19%, the inhibition [5] was -0.64% and the inhibition [6] was -3.57%. The inhibition [7] was -1.76%, the inhibition [9] was -9.44% and the inhibition [10] was 1.8%. For the same compound, the inhibition [11] was 5.06%, the inhibition [12] was -2.08% and the inhibition [13] was -1.95%. For the same compound, the inhibition [14] was -1.9%, the inhibition [15] was 5.82% and the inhibition [16] was 1.04%. The inhibition [17] was 27.1%, the inhibition [18] was 1.57% and the inhibition [19] was 25.5%. It also gave an inhibition [20] of 2.33%.

`O=C1NC(=O)C(c2ccccc2Cl)=C1Nc1cccc(O)c1` showed an inhibition [1] of 7.6%, an inhibition [2] of 4.32% and an inhibition [3] of 1.16%. For the same compound, the inhibition [4] was 1.29%, the inhibition [5] was 3.19% and the inhibition [6] was 0.64%. The inhibition [7] was -0.2%, the inhibition [8] was 8.95% and the inhibition [9] was 8.95%. It also gave an inhibition [10] of 4.57%, an inhibition [11] of 2.82% and an inhibition [12] of 1.81%. It also gave an inhibition [13] of 2.5%, an inhibition [14] of 4.34% and an inhibition [15] of 7.05%. The inhibition [16] was 3.39%, the inhibition [17] was -3.75% and the inhibition [18] was 2.9%. The inhibition [19] was 2.97% and the inhibition [20] was 1.92%.

For `Nc1ncnc2occ(-c3ccc(NC(=O)Nc4cccc(C(F)(F)F)c4)cc3)c12`, the inhibition [1] was 78.2%, the inhibition [2] was 19.6% and the inhibition [3] was 68.2%. For the same compound, the inhibition [4] was 31.2%, the inhibition [5] was 84.4% and the inhibition [6] was -0.01%. The inhibition [7] was 3.75%, the inhibition [8] was 8.79% and the inhibition [9] was 15.2%. It also gave an inhibition [10] of 2.94%, an inhibition [11] of 33.6% and an inhibition [12] of 3.8%. It also gave an inhibition [13] of 4.91%, an inhibition [14] of 8.01% and an inhibition [15] of 38.2%. For the same compound, the inhibition [16] was 15.8%, the inhibition [17] was 52.5% and the inhibition [18] was 7.97%. The inhibition [19] was 34.4% and the inhibition [20] was -1%.

With `Cc1cccc(-c2n[nH]cc2-c2ccc3ncccc3n2)n1` the inhibition [1] was 5.67%, the inhibition [2] was 2.71% and the inhibition [3] was 1.95%. The inhibition [4] was -0.2%, the inhibition [5] was 2.61% and the inhibition [6] was 1.42%. For the same compound, the inhibition [7] was -0.81%, the inhibition [8] was 2.27% and the inhibition [9] was 4%. The inhibition [10] was 0.04%, the inhibition [11] was 0.01% and the inhibition [12] was 0.45%. The inhibition [13] was -0.18%, the inhibition [14] was -0.21% and the inhibition [15] was 8.38%. For the same compound, the inhibition [16] was 0.62%, the inhibition [17] was 5.35% and the inhibition [18] was 1.61%. It also gave an inhibition [19] of 4.89% and an inhibition [20] of 3.49%.

`COc1ccc(-c2ccncc2)cc1C(N)=O` was tested, and the inhibition [1] was 8.22%, the inhibition [2] was 3.97% and the inhibition [3] was 3.63%. It also gave an inhibition [4] of 1%, an inhibition [5] of 2.03% and an inhibition [6] of 1.06%. The inhibition [7] was 2.95%, the inhibition [8] was 6.21% and the inhibition [9] was 12.3%. It also gave an inhibition [10] of 4.03%, an inhibition [11] of 3.22% and an inhibition [12] of 2.97%. The inhibition [13] was 3.83%, the inhibition [14] was 4.37% and the inhibition [15] was 8.58%. For the same compound, the inhibition [16] was 7.42%, the inhibition [17] was 8.69% and the inhibition [18] was 7.66%. It also gave an inhibition [19] of 7.43% and an inhibition [20] of 2.74%.
